Paper PMC5540273 (PLoS ONE, 2017)

Columns and labels:
Settings in all cases: concentration: 1 μM, replicates: in singlicate; n = 1
AAK1 = tested on: AAK1
ABL1-nonphosphorylated = tested on: ABL1-nonphosphorylated
ABL1-phosphorylated = tested on: ABL1-phosphorylated
ABL2 = tested on: ABL2
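Note: KINOMEscan kinase panel screen.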

Compound | %Inh (AAK1) [%] | %Inh (ABL1-nonphosphorylated) [%] | %Inh (ABL1-phosphorylated) [%] | %Inh (ABL2) [%]
CCc1ccc(-c2ccc3c(c2)-c2nn(C)cc2S(=O)(=O)N3C)cc1 | 19 | 31 | 0 | 0
CCS(=O)c1ccc(-c2coc3ccc(-c4nnc(C)o4)cc23)cc1 (stereo not drawn) | 0 | 27 | 0 | 0
CCC(=O)c1c(-c2ccccc2)c2cc(Cl)ccc2c(=O)n1Cc1cc(S(C)(=O)=O)n(CCC(C)(C)O)n1 | 25 | 6 | 3 | 9
Cl.NS(=O)(=O)c1cccc(Nc2cc(-c3ccc(F)cc3)n[nH]2)c1 [GW824645] | 9 | 5 | 24 | 0
Nc1n[nH]c2nnc(-c3ccccc3)c(-c3ccccc3)c12 [GW554060] | 0 | 0 | 0 | 9
COC(=O)c1c(-c2ccccc2)c2cc(Br)ccc2c(=O)n1Cc1ccc(S(C)(=O)=O)cc1 | 27 | 25 | 9 | 32
COc1cc(Nc2ccnc3ccc(C(F)(F)F)cc23)cc(OC)c1OC [GW577382] | 8 | 27 | 19 | 28
CCS(=O)(=O)c1ccc(OC)c(Nc2ncc(-c3ccc(F)cc3)o2)c1.Cl [GW591947] | 4 | 0 | 0 | 0
CCc1nc(-c2cccc(C)c2)c(-c2ccncc2)s1 | 0 | 60 | 11 | 6
Cc1cccc(-c2cc(-c3c[nH]nc3-c3ccccn3)ccn2)c1 [GW679395] | 14 | 68 | 29 | 48
COc1ccc(-c2cc3c(C)nc(N)nc3n([C@H]3CC[C@H](OCCO)CC3)c2=O)cn1 | 0 | 0 | 0 | 0
Cc1nn2c(=O)cc(N3CCOCC3)nc2n1Cc1cccc(Cl)c1Cl [GSK2342769] | 14 | 0 | 0 | 9
COc1cc2nccc(Nc3ccc(OCc4ccc(NC(C)=O)cc4)cc3)c2cc1OC.Cl [GW440135] | 0 | 17 | 0 | 4
Nc1nccc2scc(-c3ccc4c(c3)CCN4C(=O)Cc3ccccc3)c12 [GSK2576924] | 8 | 0 | 0 | 1
O=c1cc(N2CCOCC2)nc2n(Cc3ccc(F)c(Cl)c3)ccn12 [GSK2297099] | 24 | 0 | 0 | 0
COc1cc2ncn(-c3cc(OCc4ccc(S(C)(=O)=O)cc4)c(C(N)=O)s3)c2cc1OC [GW869979] | 0 | 0 | 13 | 14
CCC(=O)c1c(-c2ccccc2)c2cc(Cl)ccc2c(=O)n1Cc1cc(S(C)(=O)=O)n(CC(N)=O)n1 | 0 | 44 | 9 | 0
Nc1n[nH]c2ncc(-c3ccccc3)cc12 [SB-517081] | 36 | 0 | 18 | 17
COc1cc2ncn(-c3cc(OCc4ccncc4)c(C(N)=O)s3)c2cc1OC [GSK336313] | 58 | 0 | 7 | 0
Cc1ccccc1COc1cc(-n2cnc3cc(Cl)ccc32)sc1C(N)=O [GW813349] | 2 | 9 | 14 | 13

Compound | %Inh (AAK1) [%] | %Inh (ABL1-nonphosphorylated) [%] | %Inh (ABL1-phosphorylated) [%] | %Inh (ABL2) [%]
Cc1cc(Nc2nc(-c3cccc(C)n3)nc3ccccc23)ccn1 [GW872411] | 0 | 52 | 13 | 0
CCC(=O)c1c(-c2ccccc2)c2cc(Cl)ccc2c(=O)n1Cc1ccc(C(=O)O)cc1 | 0 | 30 | 0 | 15
COc1ccc(-n2cnc3c(N)ncnc32)cc1 [SKF-97236] | 15 | 28 | 1 | 10
CN1C(=O)C(Nc2ccccc2)=C(c2ccccc2)C1=O [SB-300079] | 0 | 0 | 6 | 0
COc1cc2ncn(-c3cc(OCCCc4ccccc4)c(C(N)=O)s3)c2cc1OC [GSK205189] | 35 | 0 | 0 | 5
COc1cccc(C2=C(Nc3cccc(C(=O)O)c3)C(=O)NC2=O)c1 [SB-390770] | 3 | 0 | 0 | 6
Nc1ncnc2c1ncn2-c1cccc(F)c1 [SKF-97560] | 0 | 9 | 14 | 8
COc1cc(Nc2nccc(N3CCC(NC(=O)C4COc5ccccc5O4)C3)n2)cc(OC)c1OC (stereo not drawn) [GSK1379761] | 66 | 0 | 0 | 3
CCC(=O)c1c(-c2ccccc2)c2cc(Cl)ccc2c(=O)n1Cc1cc(C(=O)NC2CC2)n(C)n1 | 20 | 20 | 0 | 9
CCn1c(-c2ccoc2)nc2cnccc21 [SB-733887] | 1 | 1 | 17 | 10
Cc1ccc(-c2ccc3c(ccc4sc5c(c43)NC[C@@H](C)N=C5N(C)C)n2)cn1 | 0 | 0 | 0 | 0
Cn1c(=O)c(F)c(Nc2ccc(I)cc2F)c2c(=O)n(OC[C@H](O)CO)cnc21 | 10 | 54 | 41 | 3
Nc1nc(N)c2nc(-c3ccccc3)[nH]c2n1 [SKF-12778] | 23 | 18 | 15 | 9
Cc1c(Cn2c(C)nn3c(=O)cc(N4CCO[C@H](C)C4)nc23)cccc1C(F)(F)F [GSK2373690] | 0 | 0 | 2 | 24
COC(=O)c1c(-c2ccccc2)c2cc(C)ccc2c(=O)n1Cc1ccccc1 | 1 | 53 | 0 | 6
CCCNC(=O)Nc1ccc(Oc2ncnc3ccn(C)c23)cc1 | 13 | 30 | 6 | 4
COc1cccc(-n2cnc3c(N)ncnc32)c1 [SKF-97416] | 0 | 56 | 46 | 8
CC(C)(C)c1ccc(C(=O)Nc2cn3cc(-c4ccccc4)ccc3n2)cc1 | 0 | 74 | 55 | 21
COc1cccc(C2=C(N(C)c3ccccc3)C(=O)NC2=O)c1 [SB-334865] | 0 | 5 | 3 | 14
